For one assay, the target named is Interleukin-8 (IL8, CXCL8), C-terminal His-tagged (Homo sapiens, UniProt P10145 SEQ:1-72). The assay is described as follows: competition; competition TR-FRET; Aptamer 116 variant. The note with it: tags: C-terminal His (Sino Biological); stem-loop; ssRNA; 2'-F G except 2'-OMe G at X (CGGU-GGGA-AACGU-GAGAU-GGXUU-GCCG); 2'-OMe A,C,U; 5' C6NH2; 3' idT. From the text:
2′OMe modifications may impart higher duplex stability, increased metabolic stability in serum and vitreous, and may have greater coupling efficiency during synthesis compared to 2′F-containing nucleotides. The use of these nucleotides may also avoid the potential loss of the 2′F group during production, which can happen during deprotection steps and exposure to heat. To probe the effect of 2′F-G to 2′OMe-G substitution on target binding, variants of Aptamer 116 and 212 were synthesized where 2′F-G was selectively substituted with 2′OMe-G (Table 49) and assayed for activity by competition TR-FRET using ALEXA FLUOR® 647-labeled parent Aptamer 212. 2′OMe-G replacements were well tolerated in all positions of stem S1 (Aptamers 242-248).
For the sequence “CGGUGGGAAACGUGAGAUGGGUUGCCG [listing 1 of 4 here]”, the binding signal was > 10 fold worse than Aptamer 212.

Staying with this assay, now noted: tags: C-terminal His (Sino Biological); stem-loop; ssRNA; 2'-F G except 2'-OMe G at X (CGGU-GGGA-AACGU-GAGAU-GXGUU-GCCG); 2'-OMe A,C,U; 5' C6NH2; 3' idT.
In the case of “CGGUGGGAAACGUGAGAUGGGUUGCCG [listing 2 of 4 here]”, the binding signal is > 10 fold worse than Aptamer 212.

Staying with this assay, now noted: tags: C-terminal His (Sino Biological); stem-loop; ssRNA; 2'-F G except 2'-OMe G at X (CGGU-GGGA-AACGU-GAGAU-XGGUU-GCCG); 2'-OMe A,C,U; 5' C6NH2; 3' idT.
With “CGGUGGGAAACGUGAGAUGGGUUGCCG [listing 3 of 4 here]”, the binding signal is > 10 fold worse than Aptamer 212.

Still in this assay, the particulars now being: tags: C-terminal His (Sino Biological); stem-loop; ssRNA; 2'-F G except 2'-OMe G at X (CGGU-GGGA-AACXU-GAGAU-GGGUU-GCCG); 2'-OMe A,C,U; 5' C6NH2; 3' idT.
On to “CGGUGGGAAACGUGAGAUGGGUUGCCG [listing 4 of 4 here]”, for which the binding signal is > 10 fold worse than Aptamer 212.

The values above are taken from US20210230599, “STEM-LOOP COMPOSITIONS AND METHODS FOR INHIBITING INTERLEUKIN-8” (VITRISA THERAPEUTICS, INC., published 2021).
